# Shown are actives, neighbours in structure and some others; about 3.2% of the full set was active somewhere.
# Tau ThT inhib – blocks human tau fibril formation measured by thioflavin T | Potency, µM (doses to about 57.4 µM), without a hit: at the top dose activity, negative = inhibition, actives largely listed as inhibitors | P10636 | recombinant tau K18 P301L, heparin-induced fibrillization, ThT fluorescence | actives 2.1% (n = 270,000) | AID 1460; note: nearly all actives have a fitted effect of over 55% in size
#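 ThT emission at 510 nm, taken 1 hr after adding 30 uM dye, quantifies aggregates formed when 20 uM heparin acts on human tau K18 P301L for 6 hr at 37 C.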
# Tau fibril FP – blocks human tau fibril formation measured by polarization | P10636 | K18 P301L tau heparin fibrillization, Alexa594 FP, 6 h | Potency, µM (titrated, usually from 57.7 µM), without a hit: at the highest dose activity, negative = inhibition, most hits filed as inhibitors | actives 0.39% (n = 280,000) | AID 1468; note: nearly all actives have a fitted effect of over 55% in size
#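 Human tau K18 […] P301L fragment, 15 uM unlabeled plus 0.24 uM Alexa 594-labeled tau (final), with compound and 20 uM heparin in 100 mM sodium acetate pH 7; 6 hr at 37 C, then Alexa 594 FP read.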
# TexasRed fluor – counter-screen for TRb-SRC2 inhibitors: fluorescence interference. TRb/SRC2 Texas Red total fluorescence interference. Potency, µM (top dose mostly 106 µM), inactives show top-dose fluorescence change, negative = quenching. actives 0.29% (n = 280,000); active = well fitted curve in either direction with a large enough effect; inconclusive = small, poorly fitted or top-dose-only effect
#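 Flags fluorescent or light-absorbing compounds by total fluorescence, S + 2P, at 555 nm excitation and 632 nm emission. Mixture: 20 nM Texas Red SRC2 peptide, 0.6 uM human TRb LBD, 1 uM T3, 5% DMSO; compound exposure 5 h at ambient temperature.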
# TRb-SRC2 inh – inhibitors of human thyroid hormone receptor beta-SRC2 interaction; TRbeta-SRC2 peptide binding, fluorescence polarization; receptor liganded with 1 µM T3; Potency, µM (highest dose often 106 µM), for the others: at the highest dose activity change, negative = inhibition, most hits filed as inhibitors; actives 0.065% (n = 280,000);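 note: plate controls were bound peptide for no effect and peptide without receptor for full effect; nearly all actives have a fitted effect of over 50% in size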
# Target sequence (P10828 whole entry, looked up): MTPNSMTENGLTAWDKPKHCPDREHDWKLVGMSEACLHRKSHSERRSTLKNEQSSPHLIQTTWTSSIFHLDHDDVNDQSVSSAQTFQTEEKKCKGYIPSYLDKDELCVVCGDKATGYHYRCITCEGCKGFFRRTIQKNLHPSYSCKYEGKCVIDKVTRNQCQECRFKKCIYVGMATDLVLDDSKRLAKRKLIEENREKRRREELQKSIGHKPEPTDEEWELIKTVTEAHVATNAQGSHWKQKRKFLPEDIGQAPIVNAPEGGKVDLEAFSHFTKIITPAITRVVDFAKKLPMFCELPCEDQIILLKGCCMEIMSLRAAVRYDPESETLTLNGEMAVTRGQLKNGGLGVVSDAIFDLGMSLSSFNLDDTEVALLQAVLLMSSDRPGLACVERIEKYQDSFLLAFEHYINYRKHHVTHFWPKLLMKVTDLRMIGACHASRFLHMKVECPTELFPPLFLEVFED
#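 Each compound concentration gave % activity, normalized to unbound and bound Texas Red SRC2 controls, from polarization read after 5 hr ambient incubation with T3-loaded human TRb LBD.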
# Tau fluor counter – counter-screen for tau fibril formation inhibitors; tau K18 P301L Alexa594 fluorescence, heparin fibrillization; Potency, µM (series often up to 57.7 µM), for the others: top-dose activity change, negative = decrease; actives 0.93% (n = 280,000); note: nearly all actives have a fitted effect of over 55% in size
#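 Human tau K18 P301L (15 uM unlabeled, 0.24 uM Alexa 594-labeled) in 100 mM sodium acetate pH 7 with 20 uM heparin, 6 hr at 37 C. ThT 30 uM added, 1 hr ambient; Alexa 594 FP and total fluorescence read at 555/632 nm.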
# RGS12 GoLoco inh – blocks human Gai1 binding to RGS12 GoLoco peptide, red readout; P63096; Gai1:RGS12 GoLoco peptide FP, rhodamine, 10 min; Potency, µM (titrated, usually from 61.6 µM), for inactives: at the highest dose activity, negative = inhibition, actives largely listed as inhibitors; actives 0.44% (n = 230,000); AID 880; active = well fitted inhibition curve with a large enough effect, not every such curve was filed as active; inactive = no such curve, though single readings can be large or run the other way; note: nearly all actives have a fitted effect of over 30% in size
# An asterisk follows results filed as active; ? = inconclusive; . = not tested or not shown; [ ] = another dose, or the depositor's remark. Unless noted, calls come from the whole dose curve; as a rule, active = well fitted curve in the direction sought with a large enough effect; inconclusive = small, poorly fitted or top-dose-only effect, or another doubt; inactive = no such curve, though single readings can be large; an effect the other way counts as inactive or inconclusive. Unless noted, % is set by controls: 0 for no effect and ±100 for the full control effect; potency is the fitted concentration of half-maximal effect.
SMILES,Tau ThT inhib,Tau fibril FP,TexasRed fluor,TRb-SRC2 inh,Tau fluor counter,RGS12 GoLoco inh
O=C1CN(CC(=O)N2CCCCC2)c2ccccc2O1,28µM*,?,0%,2%,?,-7%
COc1ccc(CNC(=O)C2CCN(C(=O)N3CCOc4ccc(Cl)cc43)CC2)cc1,?,-4%,?,-11%,-16%,.
CO[C@H]1COC(=O)C/C=C\[C@H](C)COC(=O)[C@@H](C)NC(=O)C/C=C\[C@@H]1C,-10%[11.5 µM],-2%[11.6 µM],5%[11.2 µM],12%[11.2 µM],-13%[11.6 µM],.
CCc1ccccc1NC(=O)N1CCc2ccccc21,?,-9%,-1%,4%,-17%,2%
CSC(=[SH+])N=N/C(=C1/C=CC=CN1)c1ccccn1.[Cu][Br],.,.,.,.,.,-13%[14.2 µM]
Cc1ccc(C)c(CSc2cn(CCNC(=O)c3ccccc3F)c3ccccc23)c1,?,-1%,2%,9%,?,.
N#CC1=C2SCN(Cc3ccco3)CN2C(=O)CC1c1ccccc1F (stereo unspecified),18µM*,?,-2%,-23%,-24%,-15%
OC[C@@H]1[C@@H](c2ccc(Cl)cc2)C(c2ccc(F)cc2)=NN1c1ccccc1,-23%[81.4 µM],14%[81.3 µM],-5%,-1%,25µM*[quencher],8%[88.7 µM]
CC(C)=CCc1c(O)cc2occ(-c3ccc4c(c3)OCO4)c(=O)c2c1O,-16%,8.9µM*,0%,10%,?,-2%
O=C(Nc1ccc(F)cc1)Nc1ccc(N2CCCC2)c(S(=O)(=O)Nc2ccccc2Cl)c1,-19%,?,-1%,-10%,2.8µM*[quencher],1%
COc1ccc(OC2C=CC(C#Cc3ccccc3)OC2CO)cc1 (stereo unspecified),?,-7%[11.6 µM],0%[11.2 µM],-4%[11.2 µM],-23%[11.6 µM],.
Cc1ccc(F)c(C2C3C=CCC(c4ccccc4)C3C(=O)N2Cc2ccccc2)c1 (stereo unspecified),.,.,-3%,-5%,.,.
NC1=NC(=O)/C(=C\c2ccco2)S1,18µM*,?,-15%,-7%,?,-13%
CC1=C2[C@H](/C=C(\C)C(=O)O)CC[C@@H](C)[C@H]2CC1,.,.,-1%,1%,.,2%
COc1cc(CC(=O)Nc2ccc(S(=O)(=O)N(C)C)cc2)cc(OC)c1OC,-5%,-4%,6%,-25%,-13%,7.9µM*
Cc1ccccc1C(=O)Oc1ccc(Sc2ccc(O)cc2)cc1,?,25µM*,1%,1%,7.1µM*[quencher],15%
O=C1CSC(=NC2CCCCC2)N1,22µM*,?,1%,-5%,-8%,5%
c1ccc2c3c([nH]c2c1)-c1[nH]ncc1CC3,?,?,-1%,1%,?,-5%
COc1ccccc1N1CCN(c2ccc([N+](=O)[O-])cc2Cl)CC1,8.9µM*,1%,-1%,11%,?,-7%
O=C(NCc1ccco1)C1CCN(C(=O)N2CCOc3ccccc32)CC1,?,11%,3%,-6%,5µM*[quencher],.
Cc1ccc(CCNC(=O)NCc2noc3ccc(C)cc23)cc1,-4%,-7%,-1%,5%,-15%,.
Cc1ccccc1C(=O)Nc1cccc(N)c1,-10%,0%,0%,5%,-10%,7%
CCOc1ccc(-c2[nH]ncc2Oc2cccc(OC)c2)c(O)c1,?,?,-2%,-5%,16µM*[quencher],7%
CC(=O)Nc1ccc2ccccc2c1,-5%,0%,-6%,-6%,-5%,-4%

# From PubChem BioAssay
